# Laboratory results published in the supplement of paper PMC12282887.
# Where a name gives a salt, the structure may show the parent alone. ± gives the standard deviation of the averaged measurements.
# Experiments:
# Assay in all cases: promoter activity interaction Z-score (Lux/OD deviation from empty-vector control); higher = stronger promoter induction by the compound
# [1] = test system: E. coli BW25113 acrABp lux reporter
# In short: (§1)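 E. coli BW25113 (wild type or marA, soxS or rob deletion) carrying low-copy luxCDABE promoter reporters grew in 40 µl LB Lennox in 384-well plates at 37°C. Each compound was tested at four 1:2 dilutions in biological duplicates. OD600 and luminescence were read every 30 min for 12 h. Areas were taken over 0–8 h (wild type) or 1–9 h (mutants), and wells below 10% of median growth area were removed. The score is the Z-transformed residual of growth-normalised luminescence fitted against the empty-vector control.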
# [2] = test system: E. coli BW25113 micFp lux reporter
# In short: as §1
# [3] = test system: E. coli BW25113 ompFp lux reporter
# In short: as §1
# [4] = test system: E. coli BW25113 robp lux reporter
# In short: as §1
# [5] = test system: E. coli BW25113 soxSp lux reporter
# In short: as §1
# [6] = test system: E. coli BW25113 tolCp lux reporter
# In short: as §1
# [7] = 28.9 µg/ml, genetic background: wild type
# [8] = 28.9 µg/ml, genetic background: ΔmarA
# [9] = 28.9 µg/ml, genetic background: Δrob
# [10] = 28.9 µg/ml, genetic background: ΔsoxS
# [11] = 57.7 µg/ml, genetic background: wild type
# [12] = 57.7 µg/ml, genetic background: ΔmarA
# [13] = 57.7 µg/ml, genetic background: Δrob
# [14] = 57.7 µg/ml, genetic background: ΔsoxS
# [15] = 115.5 µg/ml, genetic background: wild type
# [16] = 115.5 µg/ml, genetic background: ΔmarA
# [17] = 115.5 µg/ml, genetic background: Δrob
# [18] = 115.5 µg/ml, genetic background: ΔsoxS
# [19] = 230.9 µg/ml, genetic background: wild type
# [20] = 230.9 µg/ml, genetic background: ΔmarA
# [21] = 230.9 µg/ml, genetic background: Δrob
# [22] = 230.9 µg/ml, genetic background: ΔsoxS
structure (smiles),measurement,setting,value
O=C(O)COCCN1CCN(C(c2ccccc2)c2ccc(Cl)cc2)CC1 (stereo unspecified) [Cetirizine dihydrochloride],promoter activity interaction Z-score,[1]; [7],0.153 ± 0.22
same,promoter activity interaction Z-score,[1]; [8],-0.276 ± 0.91
same,promoter activity interaction Z-score,[1]; [9],0.0774 ± 0.078
same,promoter activity interaction Z-score,[1]; [10],0.344 ± 0.22
same,promoter activity interaction Z-score,[1]; [11],0.202 ± 0.41
same,promoter activity interaction Z-score,[1]; [12],-0.0899 ± 0.93
same,promoter activity interaction Z-score,[1]; [13],-0.297 ± 0.33
same,promoter activity interaction Z-score,[1]; [14],0.424 ± 0.48
same,promoter activity interaction Z-score,[1]; [15],-0.397 ± 0.14
same,promoter activity interaction Z-score,[1]; [16],-0.531 ± 0.29
same,promoter activity interaction Z-score,[1]; [17],-0.491 ± 0.057
same,promoter activity interaction Z-score,[1]; [18],-0.239 ± 0.68
same,promoter activity interaction Z-score,[1]; [19],-0.0515 ± 0.05
same,promoter activity interaction Z-score,[1]; [20],-0.913 ± 0.67
same,promoter activity interaction Z-score,[1]; [21],-0.435 ± 0.21
same,promoter activity interaction Z-score,[1]; [22],-0.388 ± 0.13
same,promoter activity interaction Z-score,[2]; [7],0.013 ± 0.03
same,promoter activity interaction Z-score,[2]; [8],-0.101 ± 0.1
same,promoter activity interaction Z-score,[2]; [9],0.0307 ± 0.16
same,promoter activity interaction Z-score,[2]; [10],-0.145 ± 0.42
same,promoter activity interaction Z-score,[2]; [11],0.36 ± 0.081
same,promoter activity interaction Z-score,[2]; [12],0.049 ± 0.28
same,promoter activity interaction Z-score,[2]; [13],-0.0293 ± 0.15
same,promoter activity interaction Z-score,[2]; [14],0.0699 ± 0.025
same,promoter activity interaction Z-score,[2]; [15],-0.327 ± 0.23
same,promoter activity interaction Z-score,[2]; [16],0.145 ± 0.13
same,promoter activity interaction Z-score,[2]; [17],0.0776 ± 0.1
same,promoter activity interaction Z-score,[2]; [18],0.0293 ± 0.34
same,promoter activity interaction Z-score,[2]; [19],-0.141 ± 0.27
same,promoter activity interaction Z-score,[2]; [20],-0.0442 ± 0.057
same,promoter activity interaction Z-score,[2]; [21],0.195 ± 0.18
same,promoter activity interaction Z-score,[2]; [22],0.145 ± 0.13
same,promoter activity interaction Z-score,[3]; [7],0.228 ± 0.026
same,promoter activity interaction Z-score,[3]; [8],0.523 ± 0.32
same,promoter activity interaction Z-score,[3]; [9],0.79 ± 0.32
same,promoter activity interaction Z-score,[3]; [10],0.079784 ± 6.4e-05
same,promoter activity interaction Z-score,[3]; [11],0.523 ± 0.44
same,promoter activity interaction Z-score,[3]; [12],0.651 ± 0.083
same,promoter activity interaction Z-score,[3]; [13],0.368 ± 0.14
same,promoter activity interaction Z-score,[3]; [14],-0.205 ± 0.16
same,promoter activity interaction Z-score,[3]; [15],-0.463 ± 0.064
same,promoter activity interaction Z-score,[3]; [16],-0.0368 ± 0.095
same,promoter activity interaction Z-score,[3]; [17],-0.449 ± 0.31
same,promoter activity interaction Z-score,[3]; [18],-0.656 ± 0.25
same,promoter activity interaction Z-score,[3]; [19],0.136 ± 0.46
same,promoter activity interaction Z-score,[3]; [20],0.203 ± 0.1
same,promoter activity interaction Z-score,[3]; [21],-0.688 ± 0.7
same,promoter activity interaction Z-score,[3]; [22],-0.667 ± 0.25
same,promoter activity interaction Z-score,[4]; [7],-0.0279 ± 0.081
same,promoter activity interaction Z-score,[4]; [8],0.621 ± 0.13
same,promoter activity interaction Z-score,[4]; [9],0.0745 ± 0.28
same,promoter activity interaction Z-score,[4]; [10],-0.318 ± 0.5
same,promoter activity interaction Z-score,[4]; [11],0.609 ± 0.057
same,promoter activity interaction Z-score,[4]; [12],0.466 ± 0.37
same,promoter activity interaction Z-score,[4]; [13],-0.327 ± 0.31
same,promoter activity interaction Z-score,[4]; [14],0.0119 ± 0.7
same,promoter activity interaction Z-score,[4]; [15],-0.592 ± 0.34
same,promoter activity interaction Z-score,[4]; [16],0.00802 ± 0.12
same,promoter activity interaction Z-score,[4]; [17],-0.339 ± 0.12
same,promoter activity interaction Z-score,[4]; [18],-0.844 ± 0.1
same,promoter activity interaction Z-score,[4]; [19],-0.359 ± 0.2
same,promoter activity interaction Z-score,[4]; [20],-0.425 ± 0.43
same,promoter activity interaction Z-score,[4]; [21],-1.18 ± 0.85
same,promoter activity interaction Z-score,[4]; [22],-0.876 ± 0.55
same,promoter activity interaction Z-score,[5]; [7],0.227 ± 0.035
same,promoter activity interaction Z-score,[5]; [8],0.219 ± 0.05
same,promoter activity interaction Z-score,[5]; [9],0.143 ± 0.03
same,promoter activity interaction Z-score,[5]; [10],0.36 ± 0.29
same,promoter activity interaction Z-score,[5]; [11],0.625 ± 0.26
same,promoter activity interaction Z-score,[5]; [12],0.233 ± 0.067
same,promoter activity interaction Z-score,[5]; [13],0.113 ± 0.061
same,promoter activity interaction Z-score,[5]; [14],0.411 ± 0.45
same,promoter activity interaction Z-score,[5]; [15],0.0448 ± 0.13
same,promoter activity interaction Z-score,[5]; [16],0.311 ± 0.1
same,promoter activity interaction Z-score,[5]; [17],0.108 ± 0.041
same,promoter activity interaction Z-score,[5]; [18],0.145 ± 0.43
same,promoter activity interaction Z-score,[5]; [19],0.0238 ± 0.4
same,promoter activity interaction Z-score,[5]; [20],0.289 ± 0.11
same,promoter activity interaction Z-score,[5]; [21],0.127 ± 0.06
same,promoter activity interaction Z-score,[5]; [22],-0.0281 ± 0.68
same,promoter activity interaction Z-score,[6]; [7],-0.028 ± 0.45
same,promoter activity interaction Z-score,[6]; [8],0.994 ± 0.066
same,promoter activity interaction Z-score,[6]; [9],0.083 ± 0.48
same,promoter activity interaction Z-score,[6]; [10],0.251 ± 1.2
same,promoter activity interaction Z-score,[6]; [11],1.49 ± 0.11
same,promoter activity interaction Z-score,[6]; [12],0.225 ± 0.61
same,promoter activity interaction Z-score,[6]; [13],0.369 ± 1.3
same,promoter activity interaction Z-score,[6]; [14],-0.607 ± 0.17
same,promoter activity interaction Z-score,[6]; [15],0.247 ± 0.057
same,promoter activity interaction Z-score,[6]; [16],-0.0757 ± 0.41
same,promoter activity interaction Z-score,[6]; [17],0.295 ± 0.29
same,promoter activity interaction Z-score,[6]; [18],-0.698 ± 0.023
same,promoter activity interaction Z-score,[6]; [19],0.059 ± 0.6
same,promoter activity interaction Z-score,[6]; [20],-0.764 ± 0.4
same,promoter activity interaction Z-score,[6]; [21],-0.176 ± 0.18
same,promoter activity interaction Z-score,[6]; [22],0.432 ± 0.65
